# From PubChem BioAssay (EPA / NIEHS)
# Results filed as inconclusive are left out. Activity calls are given as the source filed them. How the source made its calls, unless noted: active means hit-call score of the fitted dose curve at least 0.9, where 1 is the maximum; inactive means score below 0.9.
# Key:
# [1] = read-out: Monokine induced gamma interferon (MIG), CXCL9 (gene 4283); experiment: BSK_SAg_MIG: BioMAP Diversity Plus: SAg Assay for Monokine induced gamma interferon (MIG) Biomarker Activity (AID 2283092); settings: primary human HUVEC with PBMC; actives raise or lower the signal
# Method in brief: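 Measures CXCL9 protein by ELISA in a human vascular primary-cell co-culture (umbilical vein endothelium with PBMC) 24 h after chemical addition. Activity is scored up or down from the DMSO control.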
# [2] = BSK_SAg_PBMCCytotoxicity: PBMC Cytotoxicity Assessment in the BioMAP Diversity Plus: SAg Assay (AID 2283093); settings: primary human HUVEC with PBMC;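 further: PBMC viability measured as Alamar Blue reduction fluorescence at 546/580 nm; fitted both ways against DMSO so a hit may be loss or gain of signal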;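 on AC50: PBMC superantigen activated with SEB plus TSST-1 one hour after compound addition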
# Method in brief: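 Alamar Blue reduction (6 h, ex/em 546/580 nm) read after 90 h culture of PBMC pre-dosed 1 h then stimulated with SEB plus TSST-1, 20 ng/mL each. Gain or loss of signal fitted relative to DMSO.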
# [3] = read-out: Interleukin-8 (IL8), CXCL8 (gene 3576); experiment: BSK_SAg_IL8: BioMAP Diversity Plus: SAg Assay for Interleukin-8 (IL8) Biomarker Activity (AID 2283094); settings: primary human HUVEC with PBMC; actives raise or lower the signal
# Method in brief: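 Chemicals were dosed onto a human endothelial–PBMC co-culture, and IL-8 was quantified by ELISA after 24 h. Both increases and decreases were fitted relative to DMSO.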
# [4] = BSK_SAg_Proliferation: Cell Proliferation Assessment in the BioMAP Diversity Plus: SAg Assay (AID 2283095); settings: primary human HUVEC with PBMC;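 further: relative cell number as total protein by SRB absorbance in sub-confluent culture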
# Method in brief: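 Absorbance of sulforhodamine B at 560 nm reports total protein in a human vascular endothelial/PBMC co-culture after 96 h chemical exposure. Gain or loss of signal is fitted in both directions against DMSO.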
# [5] = BSK_SAg_SRB: Viability Assessment in the BioMAP Diversity Plus: SAg Assay (AID 2283096); settings: primary human HUVEC with PBMC;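 further: cells read one day after compound addition; hits may be either gain or loss of signal compared with DMSO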
# Method in brief: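 SRB absorbance at 560 nm served as the viability read-out. Cells (HUVEC plus peripheral blood mononuclear cells) were TCA-fixed and stained 24 h post-dosing; activity fitted in both directions against DMSO controls.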
# [6] = target: human CYP19A1, CYP19A1 (gene 1588) (UniProt P11511); experiment: NVS_ADME_hCYP19A1: NovaScreen (NVS) CYP450-related Enzyme Activity (ADME) Assay for human CYP19A1 (AID 2283098; active means hit-call score of the fitted dose curve at least 0.9, where 1 is the maximum;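 on AC50: potency for inhibitors seen as loss of fluorescent enzyme signal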)
# human CYP19A1, CYP19A1 (gene 1588), sequence (P11511 whole entry, looked up): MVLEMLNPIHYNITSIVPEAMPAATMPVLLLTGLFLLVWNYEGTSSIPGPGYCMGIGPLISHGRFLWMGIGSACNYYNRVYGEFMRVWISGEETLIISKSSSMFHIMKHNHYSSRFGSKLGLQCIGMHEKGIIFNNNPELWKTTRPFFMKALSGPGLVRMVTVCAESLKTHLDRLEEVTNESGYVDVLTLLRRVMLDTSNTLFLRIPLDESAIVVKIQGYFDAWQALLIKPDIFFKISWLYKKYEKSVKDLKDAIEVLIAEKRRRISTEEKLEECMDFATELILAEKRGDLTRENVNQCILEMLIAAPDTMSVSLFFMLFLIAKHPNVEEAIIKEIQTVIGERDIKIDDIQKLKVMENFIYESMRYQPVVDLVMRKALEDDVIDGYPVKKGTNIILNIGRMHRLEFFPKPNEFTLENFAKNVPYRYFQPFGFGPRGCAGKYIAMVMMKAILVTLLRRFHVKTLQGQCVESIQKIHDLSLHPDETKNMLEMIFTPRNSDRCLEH
# Method in brief: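 Primary testing was in duplicate at a single 10 uM concentration, with actives followed up in concentration-response series. Fluorescence read-out of recombinant enzyme activity at 0.5 h, cell-free. Acetonitrile was the negative-control baseline.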
# [7] = target: human CYP1A1, CYP1A1 (gene 1543) (UniProt P04798); experiment: NVS_ADME_hCYP1A1: NovaScreen (NVS) CYP450-related Enzyme Activity (ADME) Assay for human CYP1A1 (AID 2283100; active means hit-call score of the fitted dose curve at least 0.9, where 1 is the maximum)
# human CYP1A1, CYP1A1 (gene 1543), sequence (P04798 whole entry, looked up): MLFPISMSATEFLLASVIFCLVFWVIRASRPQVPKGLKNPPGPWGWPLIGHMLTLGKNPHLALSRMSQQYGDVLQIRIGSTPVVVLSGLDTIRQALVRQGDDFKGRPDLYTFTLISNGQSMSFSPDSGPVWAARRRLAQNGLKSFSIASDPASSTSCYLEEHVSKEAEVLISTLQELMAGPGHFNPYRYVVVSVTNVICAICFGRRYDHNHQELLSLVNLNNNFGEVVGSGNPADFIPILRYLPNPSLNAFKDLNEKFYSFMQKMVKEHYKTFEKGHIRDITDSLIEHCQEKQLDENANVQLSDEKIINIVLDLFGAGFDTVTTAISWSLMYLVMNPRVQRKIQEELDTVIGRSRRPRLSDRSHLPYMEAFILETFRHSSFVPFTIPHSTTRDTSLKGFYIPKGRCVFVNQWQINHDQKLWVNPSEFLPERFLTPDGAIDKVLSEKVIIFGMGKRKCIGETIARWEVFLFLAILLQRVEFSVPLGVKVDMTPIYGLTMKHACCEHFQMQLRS
# Method in brief: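 Cell-free fluorescence assay of recombinant human CYP1A1 activity with a specific substrate, read 1 h after dosing. Compounds were screened in duplicate at 10 uM, then hits tested in concentration-response up to 20 uM; acetonitrile served as baseline.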
# [8] = target: human CYP2A6, CYP2A6 (gene 1548) (UniProt P11509); experiment: NVS_ADME_hCYP2A6: NovaScreen (NVS) CYP450-related Enzyme Activity (ADME) Assay for human CYP2A6 (AID 2283099; active means hit-call score of the fitted dose curve at least 0.9, where 1 is the maximum)
# human CYP2A6, CYP2A6 (gene 1548), sequence (P11509 whole entry, looked up): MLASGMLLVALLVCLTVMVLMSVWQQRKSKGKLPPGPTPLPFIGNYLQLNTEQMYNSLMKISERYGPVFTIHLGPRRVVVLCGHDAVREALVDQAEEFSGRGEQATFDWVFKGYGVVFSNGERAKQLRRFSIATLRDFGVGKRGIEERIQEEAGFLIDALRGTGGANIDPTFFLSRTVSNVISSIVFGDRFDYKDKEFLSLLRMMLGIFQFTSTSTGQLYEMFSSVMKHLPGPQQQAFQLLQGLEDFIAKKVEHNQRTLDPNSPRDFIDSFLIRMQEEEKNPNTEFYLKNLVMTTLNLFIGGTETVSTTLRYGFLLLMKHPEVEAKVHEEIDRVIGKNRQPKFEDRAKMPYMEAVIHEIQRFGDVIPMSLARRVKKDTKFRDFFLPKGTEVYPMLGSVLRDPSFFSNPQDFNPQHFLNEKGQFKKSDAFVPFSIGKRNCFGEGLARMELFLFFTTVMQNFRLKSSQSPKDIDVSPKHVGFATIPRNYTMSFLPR
# Procedure: NVS_ADME_hCYP2A6 is a biochemical, single-readout assay that uses extracted gene-proteins from insect cells in a cell-free assay. Measurements were taken 0.5 hour after chemical dosing in a 96-well plate.NVS_ADME_hCYP2A6 is one of one assay component(s) measured or calculated from the NVS_ADME_hCYP2A6 assay. It is designed to make measurements of enzyme activity, a form of enzyme reporter, as detected with fluorescence intensity signals by Fluorescence technology.Data from the assay component NVS_ADME_hCYP2A6 was analyzed into 1 assay endpoint. This assay endpoint, NVS_ADME_hCYP2A6, was analyzed in the positive analysis fitting direction relative to Acetonitrile as the negative control and baseline of activity. Using a type of enzyme reporter, loss-of-signal activity can be used to understand changes in the enzymatic activity as they relate to the gene CYP2A6. Furthermore, this assay endpoint can be referred to as a primary readout, because this assay has produced multiple assay endpoints where this one serves a enzymatic activity function. To generalize the intended target to other relatable targets, this assay endpoint is annotated to the cyp intended target family, where the subfamily is xenobiotic metabolism.
# Binding assays used specific radioligands (tritiated, iodinated) with non-radioactive competitive displacement ligands in agonist or antagonist protocols (as indicated) and various reference compounds and inhibitors to titrate specific binding to receptors and transporters. Most enzyme assays (CYPs, kinases, phosphatases, proteases, HDACs) used recombinant protein and specific substrates (fluorescence mostly, some colorimetric and radioactive) and inhibitors, followed by a biochemical separation of substrate and product. All assays for the biochemical HTS were initially run in duplicate at a single concentration (10 uM for CYP450 assays and 25 uM for all others). Assay-chemical combinations meeting a pre-defined threshold (e.g., 30% inhibition and other criteria defined below) were then run in singleton concentration-response format with maximum concentration of 20 uM for CYPs and 50 uM for all others. Each assay was run with positive and negative controls, and concurrent controls on every plate. The follow-up (secondary) screen tested active chemical-pairs in concentration series, as well as a few additional assays not tested in the primary screen, some selected negative inactives, and several cases re-run in the concentration series for confirmatory purposes.
# [9] = target: human CYP2B6, CYP2B6 (gene 1555) (UniProt P20813); experiment: NVS_ADME_hCYP2B6: NovaScreen (NVS) CYP450-related Enzyme Activity (ADME) Assay for human CYP2B6 (AID 2283101; active means hit-call score of the fitted dose curve at least 0.9, where 1 is the maximum)
# human CYP2B6, CYP2B6 (gene 1555), sequence (P20813 whole entry, looked up): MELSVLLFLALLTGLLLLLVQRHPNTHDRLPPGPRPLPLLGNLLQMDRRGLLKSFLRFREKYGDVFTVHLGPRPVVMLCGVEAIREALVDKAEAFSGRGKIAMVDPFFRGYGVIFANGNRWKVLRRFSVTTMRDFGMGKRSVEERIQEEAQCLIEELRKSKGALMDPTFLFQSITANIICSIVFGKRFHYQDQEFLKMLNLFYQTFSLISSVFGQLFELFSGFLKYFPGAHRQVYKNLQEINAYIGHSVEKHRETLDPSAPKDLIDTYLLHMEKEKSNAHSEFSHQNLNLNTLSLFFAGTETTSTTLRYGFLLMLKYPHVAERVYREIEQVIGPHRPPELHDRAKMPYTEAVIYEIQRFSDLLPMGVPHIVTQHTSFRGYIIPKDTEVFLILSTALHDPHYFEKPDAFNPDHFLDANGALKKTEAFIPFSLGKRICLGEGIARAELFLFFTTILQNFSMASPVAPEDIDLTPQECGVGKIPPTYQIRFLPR
# Method in brief: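 Recombinant protein, specific fluorescent substrate, read at 1 h post-dosing. Primary: single 10 uM, duplicate; follow-up: concentration series. Activity = signal loss vs acetonitrile baseline, with positive and negative controls on every plate.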
smiles,measurement,setting,value
CCCOc1nn(C(=O)NS(=O)(=O)c2ccccc2C(=O)OC)c(=O)n1C,outcome,[1],inactive
same,outcome,[2],inactive
same,outcome,[3],inactive
same,outcome,[4],inactive
same,outcome,[5],inactive
CCOP(=S)(Oc1cnc(C(C)(C)C)nc1)OC(C)C (stereo unspecified),AC50,[1],33.3 µM (active)
same,AC50,[2],36.7 µM (active)
same,AC50,[3],30.3 µM (active)
same,AC50,[4],36.6 µM (active)
same,AC50,[5],34.3 µM (active)
C=C(C)[C@H]1Cc2c(ccc3c2O[C@@H]2COc4cc(OC)c(OC)cc4[C@@H]2C3=O)O1,AC50,[1],27.2 µM (active)
same,outcome,[2],inactive
same,AC50,[3],1.61 µM (active)
same,AC50,[4],5.57 µM (active)
same,AC50,[5],5.52 µM (active)
same,outcome,[6],inactive
same,outcome,[7],inactive
C#CC(C)(C)NC(=O)c1cc(Cl)cc(Cl)c1,outcome,[1],inactive
same,outcome,[2],inactive
same,outcome,[3],inactive
same,outcome,[4],inactive
same,outcome,[5],inactive
same,outcome,[6],inactive
same,AC50,[7],2.56 µM (active)
CCCSP(=O)(OCC)SCCC,outcome,[1],inactive
same,outcome,[2],inactive
same,outcome,[3],inactive
same,outcome,[4],inactive
same,outcome,[5],inactive
same,outcome,[6],inactive
CNC(=O)Oc1cccc2c1OC(C)(C)O2,outcome,[1],inactive
same,outcome,[2],inactive
same,outcome,[3],inactive
same,AC50,[4],20 µM (active)
same,outcome,[5],inactive
CCCCOC(=O)[C@@H](C)Oc1ccc(Oc2ccc(C#N)cc2F)cc1,outcome,[1],inactive
same,outcome,[2],inactive
same,outcome,[3],inactive
same,outcome,[4],inactive
same,outcome,[5],inactive
COc1cc(OC)nc(Sc2cccc(Cl)c2C(=O)O)n1,outcome,[1],inactive
same,outcome,[2],inactive
same,outcome,[3],inactive
same,outcome,[4],inactive
same,outcome,[5],inactive
CNC(=O)ON=C(C)SC,outcome,[1],inactive
same,outcome,[2],inactive
same,outcome,[3],inactive
same,outcome,[4],inactive
same,outcome,[5],inactive
same,outcome,[6],inactive
Nc1c(Cl)cc([N+](=O)[O-])cc1Cl,outcome,[1],inactive
same,outcome,[2],inactive
same,outcome,[3],inactive
same,outcome,[4],inactive
same,outcome,[5],inactive
same,AC50,[8],2.05 µM (active)
same,AC50,[9],3.48 µM (active)
CCOP(=S)(OCC)Oc1cc(C)nc(C(C)C)n1,outcome,[1],inactive
same,outcome,[2],inactive
same,outcome,[3],inactive
same,outcome,[4],inactive
same,outcome,[5],inactive
same,outcome,[6],inactive
CCOP(=O)(NC(C)C)Oc1ccc(SC)c(C)c1 (stereo unspecified),outcome,[1],inactive
same,outcome,[2],inactive
same,outcome,[3],inactive
same,outcome,[4],inactive
same,outcome,[5],inactive
same,AC50,[7],4.81 µM (active)
CC(COc1ccc(Oc2ccccc2)cc1)Oc1ccccn1 (stereo unspecified),outcome,[1],inactive
same,AC50,[2],12 µM (active)
same,outcome,[3],inactive
same,AC50,[4],26.7 µM (active)
same,AC50,[5],7.1 µM (active)
CCOP(=S)(OCC)SCCSCC,outcome,[1],inactive
same,outcome,[2],inactive
same,outcome,[3],inactive
same,outcome,[4],inactive
same,outcome,[5],inactive
CN(C)NC(=O)CCC(=O)O,outcome,[1],inactive
same,outcome,[2],inactive
same,outcome,[3],inactive
same,outcome,[4],inactive
same,outcome,[5],inactive
CCOP(=O)(SC(C)CC)N1CCSC1=O (stereo unspecified),outcome,[1],inactive
same,outcome,[2],inactive
same,outcome,[4],inactive
same,outcome,[5],inactive
COP(=O)(OC)OC(Br)C(Cl)(Cl)Br (stereo unspecified),AC50,[1],36.8 µM (active)
same,AC50,[2],14.7 µM (active)
same,AC50,[3],22.9 µM (active)
same,AC50,[4],7.28 µM (active)
same,AC50,[5],30.4 µM (active)
CC(C)=CC1C(C(=O)OCN2C(=O)C3=C(CCCC3)C2=O)C1(C)C (stereo unspecified),AC50,[1],34.2 µM (active)
same,AC50,[2],26.1 µM (active)
same,AC50,[4],26.1 µM (active)
same,outcome,[5],inactive
FC(F)C(F)(F)OCC(Cn1cncn1)c1ccc(Cl)cc1Cl (stereo unspecified),outcome,[1],inactive
same,outcome,[2],inactive
same,outcome,[3],inactive
same,AC50,[4],23 µM (active)
same,AC50,[5],20 µM (active)
same,AC50,[6],2.15 µM (active)
same,outcome,[8],inactive
same,AC50,[9],3.74 µM (active)
